Screens deposited in PubChem BioAssay by SRMLSC.
Rows were chosen to be rich in hits. Some 6.6% of all compounds tested hit in one or more screens of this group.
Spn PMK inh – S. pneumoniae PMK inhibitors, primary screen, biochemical, mevalonate pathway, pilot trial included; purified PMK, PK/LDH-coupled NADH absorbance 340 nm; hit rate 0.49% among 65,000; AID 539, 2006; inhibition, % at 10 µM;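 active = top-ranked compounds by inhibition in the single 10 µM screen, taking a fixed number of the strongest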;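 note: 0% = full reaction with DMSO carrier and 100% = background rate without enzyme reaction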
NADH coupling – inhibitors of PK/LDH coupling enzymes, profiling panel, artefact control, biochemical, MLSMR library | IC50, µM (top dose mostly 10 µM), for the others: at the highest dose inhibition | hit rate 0.02% among 65,000 | coupled PK/LDH NADH assays, four targets;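 active = single-dose screening hits from any of four coupled enzyme assays that gave an IC50 when retested across doses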;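 note: the DPM-DC format reads NADH fluorescence rather than 340 nm absorbance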
Spn MK inh – S. pneumoniae MK inhibitors, primary screen, biochemical, PK/LDH-coupled NADH absorbance. mevalonate kinase [Streptococcus pneumoniae D39]. purified MK, PK/LDH-coupled NADH absorbance 340 nm. inhibition, % at 10 µM. hit rate 0.48% among 65,000. AID 555, 2006;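 active = ranked among the strongest by inhibition in the single 10 µM screen, a fixed top-ranked set picked for dose follow-up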
DPM-DC inhibit – S. pneumoniae DPM-DC inhibitors, primary screen, biochemical, PK/LDH-coupled NADH fluorescence. diphosphomevalonate decarboxylase (Streptococcus pneumoniae D39). purified DPM-DC. calls only at 10 µM. hit rate 0.49% among 65,000. AID 556, 2006;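 active = the 320 compounds with the highest percent inhibition in the single-dose primary screen, excluding strongly autofluorescent ones, cut at about 32% in these data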;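 note: kinetic rate of NADH fluorescence loss reporting ADP formed by the decarboxylase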
Fluor 339 460 – intrinsic fluorescence of library compounds, ex339/em460 – biochemical, MLSMR library, data from DPM-DC assay, artefact control, profiling panel | compound autofluorescence, ex339/em460 nm, NADH buffer; hits give high values; 1 = no-compound wells, NADH background | hit rate 5.5% among 65,000 | AID 709, 2007 | fluorescence fold increase at 10 µM;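 active = at 10 µM, mean starting fluorescence two-fold or more over control wells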;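 note: signal is the first read of a kinetic run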
An asterisk follows results filed as active; i = inactive; / = no result given; + = active, no number.

SMILES | Spn PMK inh | NADH coupling | Spn MK inh | DPM-DC inhibit | Fluor 339 460
Cn1c(CCNC(=O)c2ccco2)nc2cc(NS(=O)(=O)c3ccc(Cl)cc3)ccc21 | 4 | 1% | 0 | i | 1.1
O=C(OCCNc1ncc(C(F)(F)F)cc1Cl)c1ccc(S(=O)(=O)N2CCOCC2)cc1 | 8 | 5% | 7 | i | 1.1
COc1ccc(O)c(-c2cc(-c3cccs3)[nH]n2)c1 | 0 | 0% | 0 | i | 1.1
COc1cc2c(cc1OC)-c1cc(OCc3cccnc3)nc(=O)n1CC2 | 10 | 4% | 6 | / | 2.9*
COc1ccc(-c2oc3ncnc(NCCN4CCOCC4)c3c2-c2ccc(OC)cc2)cc1 | 8 | 9% | 9 | / | 3.8*
CCCc1cc(=O)oc2c(CN3CCCC3)c(O)ccc12 | 0 | 3% | 6 | / | 2.3*
O=C(Nc1ccc(Cl)cc1)c1cc2nc(-c3ccco3)cc(C(F)(F)F)n2n1 | 5 | 9% | 8 | i | 2.5*
CCCc1cc(=O)oc2cc(C)c(CN3CCCC3)c(O)c12 | 1 | 2% | 6 | i | 1.2
CCc1c(C)c2ccc(OCC(N)=O)cc2oc1=O | 0 | 1% | 1 | / | 3.7*
CCN(CC)CCNC(=O)c1ccccc1N | 5 | 3% | 0 | / | 2.3*
c1ccc(-c2cnnc(N3CCCCC3)n2)cc1 | 1 | 3% | 7 | i | 1.1
Cc1cc(C(=O)NCc2ccccc2)c(=O)[nH]c1C | 17 | 13% | 9 | / | 2.1*
CCOC(=O)Nc1nnc(-c2ccc(OC)c(OC)c2)s1 | 12 | 11% | 9 | / | 3.7*
O=C(CSCc1cccc(Br)c1)N1CCOCC1 | 2 | 4% | 9 | i | 1.1
O=C(C1CCN(S(=O)(=O)N2CCOCC2)CC1)N1CCN(c2ccccc2)CC1 | 7 | 2% | 0 | i | 1.1
Cc1ccc(S(=O)(=O)N(Cc2cc3cc4c(cc3[nH]c2=O)OCCO4)CC2CCCO2)cc1 (stereo unspecified) | 2 | 4% | 6 | / | 3.5*
CC(=O)OC(C(=O)NC1CCCCC1)c1ccc(C#N)cc1 (stereo unspecified) | 14 | 8% | 10 | i | 1.1
O=C1CC(O)(C(F)F)Oc2ccc3ccccc3c21 (stereo unspecified) | 7 | 10% | 13 | / | 3.7*
Cc1ccc(-c2nc3cc(C)ccc3o2)cc1 | 0 | 4% | 1 | i | 0.87
COc1ccc(-c2cc(C(F)(F)F)nc(SCC(=O)N3CCOCC3)n2)cc1OC | 8 | 14% | 8 | i | 2.4*
CCOc1ccccc1CN(Cc1ccco1)S(=O)(=O)c1ccc(-n2cnnn2)c(OC)c1 | 8 | 3% | 7 | i | 1
COc1ccc(N2CCN(Cc3cc(=O)oc4c3ccc3ccccc34)CC2)cc1 | 7 | 6% | 10 | i | 1.1
COC(=O)c1ccc(-c2nc3ccc(C)cc3o2)cc1 | 17 | 14% | 10 | / | 3.8*
CCN1CCN(c2cc(C)c3cc(NC(=O)c4ccncc4)ccc3n2)CC1 | 2 | 2% | 3 | i | 1.1
Cc1ccc(S(=O)(=O)N2CCN(Cc3cc(C(C)C)ccc3O)CC2)cc1 | 17 | 7% | 5 | i | 1.1
SMILES | Spn PMK inh | NADH coupling | Spn MK inh | DPM-DC inhibit | Fluor 339 460
COC(=O)c1c(C(=O)OC)c2cc(C)ccn2c1Cl | 8 | 10% | 11 | / | 3.4*
CCOc1ccc2cc(C#N)c(SCC(=O)N3CCC(C)CC3)nc2c1 | 9 | 6% | 12 | i | 2.5*
Cc1csc2nc3ccccc3c(=O)n12 | 4 | 6% | 5 | i | 2*
CC(=O)Oc1cc(OC(C)=O)c2c(C)cc(=O)oc2c1 | 0 | 0% | 0 | / | 2.2*
CCC(=O)N/C(N)=N/c1nc(C)c2cc(OC)ccc2n1 | 1 | 1% | 2 | / | 2.1*
Cc1cc(NCCCN2CCOCC2)n2c(nc3ccccc32)c1C#N | 8 | 15% | 22 | / | 5*
